The whole screen tested about 360,000 compounds, of which about 340 (0.094%) were called active. The sample holds actives, similar compounds and a random draw of the others, so the mix is not that of the screen. A number with no mark means an inactive call. No stated cut-off is given here; in the data, active means inhibition above about 40%; inconclusive means no clear call, values can overlap the other calls; inactive means below that.
System: 7,8-diaminopelargonic acid synthase BioA (Mycobacterium tuberculosis)
Assay: M. tuberculosis BioA enzyme inhibitors, primary screen, biochemical, plate reader, single point, HTS (AID 602481)
Conditions: purified M. tuberculosis BioA enzyme, at 9.99 µM, active compounds read high

| Structure (SMILES) | inhibition |
| --- | --- |
| O=c1[nH]c(N2CCN(Cc3ccc4c(c3)OCO4)CC2)nc2c1CCCC2 | 71.1% (active) |
| O=C(CSc1ncn[nH]1)Nc1ccnc2ccccc12 | 1.08% |
| C[C@H](CO)N1C[C@H](C)[C@@H](CN(C)S(=O)(=O)c2cn(C)cn2)Oc2c(NC(=O)C3CC3)cccc2C1=O | -1.33% |
| O=C(Cn1cc2c(n1)CCCCC2)NCCN1CCOCC1 | 1.9% |
| C[C@H]1CCCCO[C@H](CN(C)C(=O)CCC(F)(F)F)[C@@H](C)CN([C@@H](C)CO)C(=O)c2cc(NC(=O)Cc3ccccc3)ccc2O1 | 1.33% |
| O=C(CN1CCOCC1)N1CCCCN2[C@H](CO)[C@H](c3ccc(Br)cc3)[C@H]2C1 | 4.49% |
| C[C@H](O)C#Cc1ccc([C@@H]2[C@@H](CO)N3CCCCN(C(=O)c4ccc(F)cc4)C[C@H]23)cc1 | 8.06% |
| CCc1c(C)nc(N2CCN(Cc3ccccc3)CC2)[nH]c1=O | -0.075% |
| COc1ccc(NC(=O)N(C)C[C@H]2OCCCC[C@H](C)Oc3ccc(NC(=O)c4ccncc4)cc3C(=O)N([C@H](C)CO)C[C@@H]2C)cc1 | -0.437% |
| CO[C@@H]1CN(C)C(=O)c2cc(NC(=O)c3cnccn3)ccc2OC[C@@H](C)N(C(=O)C2CC2)C[C@@H]1C | 9.9% |
| CCCc1cn(CC[C@@H]2CC[C@@H](NC(=O)CCN3CCCCC3)[C@H](CO)O2)nn1 | -2.51% |
| CC(=O)Nc1ccccc1-c1cn(CC(=O)N2CCOCC2)nn1 | -2.47% |
| CCCNC(=O)C[C@@H]1CC[C@H]2[C@H](COc3ccc(NS(=O)(=O)c4ccccc4C)cc3C(=O)N2C)O1 | 1.74% |
| CC(C)CC#Cc1cnc2c(c1)C(=O)N([C@@H](C)CO)C[C@H](C)[C@@H](CN(C)Cc1ccccc1C(=O)O)O2 | -0.715% |
| C[C@@H]1CN([C@@H](C)CO)C(=O)c2cccc(NS(=O)(=O)c3ccc(F)cc3)c2O[C@H]1CN(C)S(=O)(=O)c1cccs1 | -1.23% |
| O=C(Nc1ccc2c(c1)OCO2)N[C@H]1CC[C@H](CCNC(=O)C2CCC2)O[C@@H]1CO | 5.56% |
| Cc1ccc(S(=O)(=O)Nc2ccc3c(c2)CC(=O)N([C@@H](C)CO)C[C@H](C)[C@H](CN(C)Cc2ccc(C(=O)Nc4ccccc4N)cc2)O3)cc1 | -1.91% |
| Cc1c(OC(C)C(=O)N[C@@H](Cc2ccccc2)C(=O)O)ccc2c3c(c(=O)oc12)CCCC3 (stereo partly drawn) | 0.433% |
| CN1C(=O)c2cc(NC(=O)Nc3ccccc3F)ccc2OC[C@H]2O[C@@H](CC(=O)Nc3cccc(Cl)c3)CC[C@@H]21 | 4.99% |
| CC(C)C#Cc1cnc2c(c1)C(=O)N([C@@H](C)CO)C[C@@H](C)[C@@H](CN(C)C(=O)CN1CCOCC1)O2 | -1.21% |
| Cc1nc2c(-c3ccc(F)cc3)c(C)nn2c(C)c1CCC(=O)NCc1ccco1 | -0.947% |
| C[C@H](CO)N1C[C@H](C)[C@@H](CN(C)C)Oc2ccc(NS(=O)(=O)c3cccs3)cc2C1=O | 2.81% |
| C[C@@H]1CCCCO[C@H](CN(C)S(=O)(=O)c2cn(C)cn2)[C@@H](C)CN([C@@H](C)CO)C(=O)c2cc(NC(=O)CCC(F)(F)F)ccc2O1 | -0.672% |

| Structure (SMILES) | inhibition |
| --- | --- |
| CN(C)c1ccc2c(c1)[C@H]1C[C@H](CC(=O)NCc3ccc(Cl)cc3)O[C@H](CO)[C@H]1O2 | 0.352% |
| CN1CCC(=NNC(=O)c2ccc(N(Cc3ccc(Cl)cc3)S(C)(=O)=O)cc2)CC1 | -0.516% |
| CCCC(=O)Nc1ccc2c(c1)OC[C@@H](C)N(Cc1ccccc1F)C[C@@H](C)[C@H](OC)CN(C)C2=O | -3.54% |
| O=C(Cn1ncc2c3ccccc3n(Cc3ccccc3)c2c1=O)NCc1ccccn1 | -3.36% |
| Cc1ccc(S(=O)(=O)Nc2cccc3c2O[C@@H](CN(C)S(=O)(=O)c2cccs2)[C@@H](C)CN([C@@H](C)CO)C3=O)cc1 | 1.64% |
| C[C@@H](NC(=O)C[C@H]1C=C[C@H](NC(=O)C2CCOCC2)[C@H](CO)O1)c1ccccc1 | 1.84% |
| CC(C)Oc1ccc(CCc2n[nH]c(=S)n2Cc2ccccc2)cc1 | 0.782% |
| CN1c2ccc(-c3ccccc3)cc2[C@H]2[C@H](CCN2C(=O)Cc2ccccn2)[C@H]1CO | 50.1% (active) |
| CC(C)CC#Cc1ccc2c(c1)O[C@H](CN(C)C(=O)Cc1cccnc1)[C@H](C)CN([C@@H](C)CO)S2(=O)=O | 5.43% |
| Cc1n[nH]c(=O)n1-c1ccc(Oc2ccccc2)cc1 | -2.98% |
| C=C(C)CSc1nc(N)c2c3c(sc2n1)CCC3 | 54.5% (active) |
| O=C(CC1CC1)N1[C@@H]2CN(S(=O)(=O)c3ccc(F)cc3)c3ccccc3[C@@H]2[C@@H]1CO | 3.83% |
| CC=Cc1ccc2n(c1=O)C[C@@H]1[C@@H](CO)[C@H](C(=O)N3CCc4ccccc4C3)N(C(=O)C3CCC3)[C@H]21 (mixture of isomers) | 0.815% |
| O=C(C[C@H]1C[C@H]2c3cc(NC(=O)Nc4ccc(F)cc4)ccc3O[C@H]2[C@@H](CO)O1)NCC1CC1 | 0.529% |
| C[C@@H]1CN([C@H](C)CO)C(=O)Cc2cc(NS(=O)(=O)c3ccc(F)cc3)ccc2O[C@@H]1CN(C)S(=O)(=O)c1ccc(F)cc1 | 4.14% |
| CC(=O)c1ccc(N2Cc3ccccc3C2)cc1 | 10.6% |
| CCC(=O)Nc1ccc2c(c1)OC[C@@H](C)N(Cc1ccccn1)C[C@H](C)[C@@H](OC)CN(C)C2=O | 0.9% |
| CN1C(=O)c2cc(NS(=O)(=O)c3ccc(F)cc3)ccc2OC[C@@H]2O[C@@H](CC(=O)O)CC[C@H]21 | 0.387% |
| O=C(C[C@@H]1CC[C@@H]2[C@H](COC[C@@H](O)CN2S(=O)(=O)c2cccc(Cl)c2)O1)N1CCOCC1 | 0.133% |
| Cc1ccc(Cc2c(C)nc3nc(SCC(=O)NCCN4CCOCC4)nn3c2C)cc1 | 53.9% (active) |
| C[C@@H]1CN([C@H](C)CO)C(=O)c2cc(-c3ccccc3)cnc2O[C@H]1CN(C)C(=O)Nc1ccccc1 | 4.24% |
| C[C@@H]1CN([C@@H](C)CO)C(=O)c2cc(/C=C/c3ccccc3)cnc2O[C@@H]1CN(C)C(=O)CN(C)C | -0.866% |
| Cc1nc(=O)c(-c2ccccc2)c(C)n1-c1ccc(Br)cc1 | 42.7% (active) |

| Structure (SMILES) | inhibition |
| --- | --- |
| CC(C)NC(=O)N1[C@@H]2CN(C(=O)C3CCCCC3)c3ccccc3[C@@H]2[C@@H]1CO | -4.4% |
| CCC(=O)Nc1ccc2c(c1)C(=O)N(C)C[C@H](OC)[C@H](C)CN(C(=O)c1ccccn1)[C@@H](C)CO2 | -2.41% |
| Cc1ccc(S(=O)(=O)N(C)C[C@@H]2Oc3ccc(NS(=O)(=O)c4ccc(F)cc4)cc3CC(=O)N([C@@H](C)CO)C[C@H]2C)cc1 | 2.21% |
| COc1ccc(S(=O)(=O)N(C)C[C@H]2Oc3c(NS(=O)(=O)c4ccc(F)cc4)cccc3C(=O)N([C@H](C)CO)C[C@H]2C)cc1 | -2.2% |
| O=C(C[C@H]1CC[C@H](NC(=O)c2ccc3c(c2)OCO3)[C@H](CO)O1)NCc1ccc(Oc2ccccc2)cc1 | 2.15% |
| C[C@H]1CN([C@@H](C)CO)C(=O)CCCn2cc(nn2)CO[C@H]1CN(C)C(=O)Nc1cccc(C(F)(F)F)c1 | -3.91% |
| C[C@H](CO)N1C[C@H](C)[C@H](CN(C)Cc2cccc(C(=O)O)c2)Oc2ncc(-c3ccccc3F)cc2C1=O | -3.23% |
| C[C@@H]1CN([C@@H](C)CO)C(=O)c2c(c3ccccc3n2C)-c2ccccc2CO[C@H]1CN(C)S(=O)(=O)c1cccs1 | -2.08% |
| CS(=O)(=O)N1[C@H](C(=O)NCc2ccncc2)[C@@H](CO)[C@@H]2Cn3c(ccc(C4=CCCCC4)c3=O)[C@@H]21 | 49% (active) |
| CCNC(=O)Nc1ccc2c(c1)C(=O)N(C)[C@@H]1CC[C@@H](CC(=O)NCCOC)O[C@@H]1CO2 | 0.346% |
| C[C@@H]1CN([C@H](C)CO)C(=O)c2cc(NC(=O)NC3CCCCC3)ccc2O[C@@H](C)CCCCO[C@H]1CN(C)S(C)(=O)=O | 1.27% |
| C[C@H]1CN([C@@H](C)CO)C(=O)CCCn2nncc2CO[C@H]1CN(C)Cc1cccc(C(=O)O)c1 | -5.89% |
| C[C@H]1CN([C@@H](C)CO)C(=O)c2cc(Br)cnc2O[C@H]1CN(C)CC1CCCC1 | -0.484% |
| CO[C@H]1CN(C)C(=O)c2ccc(NS(C)(=O)=O)cc2OC[C@@H](C)N(Cc2ccccc2)C[C@@H]1C | -2.35% |
| CCCOc1ccc2c3c(c(=O)oc2c1OCCC)CCC3 | 49.3% (active) |
| O=C(c1cccnc1)N1CC[C@@H]2[C@@H](CO)Nc3ccc(-c4ccccc4)cc3[C@@H]21 | 18.1% |
| CN(C)C(=O)c1cccc(-c2ccc3c(c2)[C@H]2[C@H](CCN2C(=O)c2cccnc2)[C@H](CO)N3)c1 | 19.8% |
| CC1CC(C)CN(C(=O)CSc2nnc(CSc3ncccn3)n2C)C1 (stereo not drawn) | 0.828% |
| Cc1cc(C(=O)Nc2cccc3c2O[C@@H](CN(C)Cc2ccc4c(c2)OCO4)[C@@H](C)CN([C@@H](C)CO)C3=O)n(C)n1 | -2.65% |
| CN(C)CC(=O)Nc1ccc2c(c1)[C@@H]1C[C@H](CC(=O)NCC3CC3)O[C@@H](CO)[C@@H]1O2 | -1.45% |
| COCCNC(=O)C[C@H]1CC[C@@H]2[C@H](COc3ccc(NC(=O)Nc4cccc(F)c4)cc3C(=O)N2C)O1 | 44.7% (active) |
| CC(=O)OCC(=O)C1(O)CCC2C3CC(C)C4=CC(=O)CCC4(C)C3C(O)CC21C (stereo not drawn) | -0.825% |
